These results are taken from PubChem BioAssay AID485346 (Sanford-Burnham Center for Chemical Genomics, 2010).

Among all 330,000 compounds or so, about 10,000 (3%) were called active. The entries come from a sample that favours actives as a whole. Values without a mark were called inactive.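 The calls were made as follows: active = inhibition of at least 50% at 8 µM in the primary screen; inactive = the rest.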

In the assay the target is Protein Mdm4 (Homo sapiens) + E3 ubiquitin-protein ligase Mdm2 (Homo sapiens) (UniProt O15151+Q00987). Description: inhibitors of human Mdm2-MdmX association, primary screen, cell-based, luminescence, split luciferase, SaOS-2, uHTS (AID 485346). To be noted: SaOS-2 split-luciferase Mdm2/MdmX complementation, at 8 µM, stronger effect = higher value.
Chain of Protein Mdm4 (Homo sapiens) + E3 ubiquitin-protein ligase Mdm2 (Homo sapiens) (O15151 whole entry, looked up): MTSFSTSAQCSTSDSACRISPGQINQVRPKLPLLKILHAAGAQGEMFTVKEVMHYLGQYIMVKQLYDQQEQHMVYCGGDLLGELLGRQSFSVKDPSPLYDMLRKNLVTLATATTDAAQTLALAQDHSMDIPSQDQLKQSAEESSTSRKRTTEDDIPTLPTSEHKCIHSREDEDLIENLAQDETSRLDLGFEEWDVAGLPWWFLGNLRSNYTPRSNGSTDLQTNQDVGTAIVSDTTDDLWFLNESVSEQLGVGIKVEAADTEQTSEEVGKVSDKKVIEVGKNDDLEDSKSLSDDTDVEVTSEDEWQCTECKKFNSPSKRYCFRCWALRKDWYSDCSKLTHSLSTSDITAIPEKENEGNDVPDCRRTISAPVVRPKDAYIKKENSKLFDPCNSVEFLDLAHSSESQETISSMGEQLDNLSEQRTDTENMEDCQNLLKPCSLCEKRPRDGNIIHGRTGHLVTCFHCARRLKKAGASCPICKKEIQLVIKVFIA
Chain of Protein Mdm4 (Homo sapiens) + E3 ubiquitin-protein ligase Mdm2 (Homo sapiens) (Q00987 whole entry, looked up): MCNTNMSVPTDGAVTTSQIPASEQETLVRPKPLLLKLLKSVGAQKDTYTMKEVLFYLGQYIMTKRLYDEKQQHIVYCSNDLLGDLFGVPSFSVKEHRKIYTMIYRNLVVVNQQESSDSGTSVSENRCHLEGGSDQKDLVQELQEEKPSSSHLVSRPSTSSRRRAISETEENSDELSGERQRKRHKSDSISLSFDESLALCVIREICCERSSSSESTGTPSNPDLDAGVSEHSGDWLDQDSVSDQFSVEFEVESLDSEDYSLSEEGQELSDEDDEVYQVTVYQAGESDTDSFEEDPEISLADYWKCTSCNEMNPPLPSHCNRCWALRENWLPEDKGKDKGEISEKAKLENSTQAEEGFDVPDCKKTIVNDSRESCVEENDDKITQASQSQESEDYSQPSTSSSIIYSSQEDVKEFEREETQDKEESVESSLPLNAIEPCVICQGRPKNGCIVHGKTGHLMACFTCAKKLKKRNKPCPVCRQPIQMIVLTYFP
On to `COc1cc(OC)cc(C(=O)NC(=S)N2CCN(c3ccc(C(F)(F)F)cc3[N+](=O)[O-])CC2)c1`, for which the inhibition is 17.3%.
Regarding `CN=c1scc(-c2cc(OC)ccc2OC)n1/N=C/c1c(C)[nH]c2ccccc12`, the inhibition was 20.3%.
Turning to `CCOc1ccc(CCNC(=O)CSc2cc(=O)n(C)c3ccc(Cl)cc23)cc1OCC`, the inhibition was 4.16%.
On to `COc1ccc(S(=O)(=O)NCCc2c[nH]c3ccccc23)cc1OC`, for which the inhibition is 6.22%.
`Cc1ccccc1NC(=O)CSc1nc2ccc(Nc3nc(N4CCOCC4)nc(N4CCOCC4)n3)cc2s1`: the inhibition is 80.5% (active).
Regarding `CC(=O)c1ccc(S(=O)(=O)N2CCN(C(=O)/C=C/c3ccc4ccccc4n3)CC2)cc1`, the inhibition was 79.9% (active).
In the case of `CC(C)(C)[C@H]1C=C(C(=O)NCc2ccccc2)O[C@@H](OCc2ccc(CO)cc2)C1` it was 29.5%.
With `Cc1nc2ccccc2nc1N/N=C/c1ccc(O)cc1O`, the inhibition was 77.6% (active).
In the case of `COc1ccc(CC(=O)N[C@@H]2c3cc(OC)c(OC)cc3C[C@H]2OCc2ccccc2)cc1` it was 38.6%.
`C/C(=N\Nc1ccc([N+](=O)[O-])cc1)c1ccc(-n2nncc2C(C)(C)C)cc1`: the inhibition was 22.2%.
`CCN(CC(=O)Nc1ccc(NC(C)=O)cc1)C(=O)C1CC(=O)N(Cc2ccc(C)cc2)C1` (stereo not drawn): the inhibition is -26.3%.
`Cc1ccc(NC(=O)c2cccc(S(=O)(=O)N3CCCc4ccccc43)c2)nc1`: the inhibition is 2.43%.
Under `Cc1cc(NC(=O)/C=C/C(=O)N(c2ccccc2C)C(C(=O)NC2CCCC2)c2ccc(F)cc2)no1` (stereo not drawn) stands 63.1% (active); under `COc1ccccc1-c1sc2ccccc2c1-c1ccc(Br)nc1`, 1.19%.
Under `CCCCCOC(=O)C1=C(C)Nc2nnnn2C1c1ccc(OC)c(OC)c1OC` (stereo not drawn) stands -18%; under `CC(C)(C)OC(=O)CNC(=O)c1[nH]cnc1C(=O)N[C@@H](Cc1ccccc1)C(=O)OCc1ccccc1`, 9.35%.
In the case of `CCOc1ccc(C2c3[nH]c4ccccc4c3CCN2Cc2cccn2-c2ncccn2)cc1` (stereo not drawn) it was 76.2% (active); in that of `O=c1oc2ccccc2c(NC2CCCCC2)c1NS(=O)(=O)c1ccc(Cl)cc1`, 14.1%; in that of `O=C(CCSCCc1ccccn1)Nc1nccs1`, -7.99%.
For `COc1cccc(C(=O)Nc2nc3ccc(S(C)(=O)=O)cc3s2)c1`, the inhibition was -20.5%.
As for `CCOc1cc(NC(=O)c2ccco2)c(OCC)cc1NC(=O)COc1ccccc1`, the inhibition was 55.2% (active).
Regarding `C/C(=N\NC(=O)c1cc(-c2ccc(O)cc2)nc2ccccc12)c1cccnc1`, the inhibition was -9.48%.
Regarding `Cc1cnc(C(=O)OCC(=O)Nc2ccc(Cl)cc2Cl)cn1`, the inhibition was 21.4%.
In the case of `C=CCNC(=S)NNc1ncnc2sc3c(c12)CC(C)(C)OC3` it was 10.5%; in that of `COc1c(C)c2c(c(O)c1C/C=C(\C)CCC(=O)O)C(=O)OC2`, 97.1% (active); in that of `CC(=O)N1CCc2c(sc(NC(=O)CCS(=O)(=O)c3ccc(C)cc3)c2C(N)=O)C1`, 25.4%.
For `Cc1nc(Cl)cc(N/N=C/c2ccccc2)n1`, the inhibition was -5.97%.
Consider `CCC1=Nc2cc(C(=O)NCCN3CCCC3)ccc2Sc2ccc(C)cc21`, for which the inhibition was 22.7%.
With `CN(Cc1ccccc1)C(=O)CSc1nc2ccccc2[nH]1`, the inhibition was -10.7%.
For `CCSC1=NCCN1S(=O)(=O)c1ccc(F)cc1`, the inhibition is -0.662%.
For the molecule `Cc1cc(C)nc(N2CCC(C(=O)Nc3ccc4c(c3)OCCO4)CC2)n1`, the inhibition was 15.6%.
In the case of `O=C(CN1CCOc2ccccc21)N1CCC(Cc2ccccc2)CC1` it was 25.3%; in that of `Cc1ccc(Cl)c(NC(=O)CN(C)CC(=O)Nc2ccc(F)c(F)c2F)c1Cl`, -0.971%; in that of `Cc1nc(Nc2ccc3c(c2)OCCO3)c2nnn(Cc3ccccc3Cl)c2n1`, 32.4%.
Under `Cc1cccc(N(C)C(=O)c2cc3c(=O)[nH]c4ccc(C)cc4c3s2)c1` stands 60.9% (active); under `CCN1C(=O)c2cccc3c(S(=O)(=O)Nc4ccccc4O)ccc1c23`, 62.5% (active).
Regarding `Cc1ccc(-n2ncc3c2CCCC3NC(=O)c2cnccn2)cc1C` (stereo not drawn), the inhibition was 9.66%.
`COc1cc(N2C(=O)CC3(CCCC3)CC2=O)cc(OC)c1OC`: the inhibition was 20%.
Consider `COc1ccc(OC)c(NC(=O)c2sc3nc(C)cc(C)c3c2N)c1`, for which the inhibition was 58.3% (active).
Turning to `O=C(O)CCCCCNc1ncnc2ccc(Br)cc12`, the inhibition was -1.34%.
Regarding `CCOC(=O)N1CCN(Cc2nc3ccc([N+](=O)[O-])cc3c(=O)n2-c2cccc(OC)c2)CC1`, the inhibition is 16.7%.
Turning to `CC1CCN(C(=O)/C(=C\c2ccccc2F)NC(=O)c2ccccc2)CC1`, the inhibition is 8.33%.
Take `Cc1[nH]c(=O)c(C(=O)/C=C/c2ccccc2)c2c1CCCC2`: the inhibition was 70.9% (active).
As to `COc1ccc2c(c1)CCNC2Cc1ccc(OC)c(O)c1` (stereo not drawn), the inhibition is -20.9%.
Under `COc1ccc(NC(=O)CN(C)C(=O)c2cccc(S(=O)(=O)N3CCN(c4ccccc4)CC3)c2)cc1` stands 17%; under `CCCCCCCCCCOC(=O)C[N+](C)(C)CC1CCCCC1O` (stereo not drawn), 23.5%.
Under `COCCCNc1nc2c(-c3cccc(C)c3)nnn2c2ccc(Cl)cc12` stands 55.3% (active); under `Cc1cccn2c(=O)c3cc(C(=O)NCC4CCCO4)c(=N)n(Cc4ccc(F)cc4)c3nc12` (stereo not drawn), 19.6%; under `CCCCN(CC)CCCNC(=O)c1ccc(CSc2nc3ccncc3[nH]2)cc1`, 6.18%.
On to `CSCC[C@H](NC(=O)NC1CCCC1)C(=O)O`, for which the inhibition is -12.4%.
Under `O=C1c2ccccc2C(=O)N1CCC(c1ccccc1)c1ccco1` (stereo not drawn) stands -4.99%; under `Cc1cc(C(=O)Cn2cnc3cc([N+](=O)[O-])ccc3c2=O)c(C)n1CC1CCCO1` (stereo not drawn), -7.26%; under `CCCC[C@@H]1CN=C(N)N1CCCC`, 16.5%.
In the case of `COc1ccc(C(=O)OCC(=O)NCC2CCCO2)cc1[N+](=O)[O-]` (stereo not drawn) it was -2.37%.
With `CCOC(=O)CSc1nncc2ccc(OC)c(OC)c12`, the inhibition is 0.893%.
On to `COc1ccc(NC(=O)c2ccco2)cc1NC(=O)c1ccc(C#N)cc1F`, for which the inhibition was 5.85%.
Under `COc1ccccc1-c1c(C#N)c(N)nc2c1CCC2` stands -4.18%; under `Cc1nonc1C1CCCN1Cc1nc(-c2ccc(F)cc2F)oc1C` (stereo not drawn), 29.7%.

The term inhibition denotes the change of the read-out against control, counted positive when it falls.
